Rab9 promoter act: Rab9 promoter activation | AID 485297 | Potency, µM (titrated, usually from 9.22 µM), most hits filed as activators | Huh7 Rab9 promoter-luciferase reporter, luminescence, 24 h | 320,000 compounds, 2.8% hits; also: nearly all actives have a fitted effect of over 60% in size
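Cells were plated at 1500 per well in reduced-serum medium with 10% FBS and left 2 h. Compound in DMSO was then added for 24 h at 37 °C. Reporter signal was read by luminescence after 10 min with luciferase detection reagent.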
NPC1 prom act: activates the NPC1 promoter. AID 485313. Potency, µM (top dose mostly 9.22 µM), hits mostly activators. 320,000 compounds, 2.4% hits. Huh7 NPC1 promoter luciferase reporter, 24 h; also: nearly all actives have a fitted effect of over 60% in size
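NPC1 promoter–luciferase Huh7 cells; 24 h compound; luminescence.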
SMN2 splice enh: enhancers of SMN2 splice variant expression; Potency, µM (series often up to 46.1 µM), hits mostly activators; 210,000 compounds, 2.8% hits; HEK293 SMN2-luciferase splicing reporter, luminescence, 30-36 h; also: nearly all actives have a fitted effect of over 55% in size
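HEK293 cells carry an SMN2 […]–luciferase reporter in which exon 7 inclusion puts luciferase in frame. Cells were plated 10-12 h before compound addition, then incubated 30-36 h at 37C. ONE-Glo luminescence was read; sodium butyrate at 4.5 mM final served as control.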
FLuc modulator: inhibits or activates purified firefly luciferase, miR-21 counter-screen | Potency, µM (series often up to 57.5 µM), hits mostly inhibitors | AID 588342 | 360,000 compounds, 6.9% hits | P08659 | purified FLuc, Km substrates, luminescence inhibition; also: nearly all actives have a fitted effect of over 55% in size
Target sequence (P08659 whole entry, looked up): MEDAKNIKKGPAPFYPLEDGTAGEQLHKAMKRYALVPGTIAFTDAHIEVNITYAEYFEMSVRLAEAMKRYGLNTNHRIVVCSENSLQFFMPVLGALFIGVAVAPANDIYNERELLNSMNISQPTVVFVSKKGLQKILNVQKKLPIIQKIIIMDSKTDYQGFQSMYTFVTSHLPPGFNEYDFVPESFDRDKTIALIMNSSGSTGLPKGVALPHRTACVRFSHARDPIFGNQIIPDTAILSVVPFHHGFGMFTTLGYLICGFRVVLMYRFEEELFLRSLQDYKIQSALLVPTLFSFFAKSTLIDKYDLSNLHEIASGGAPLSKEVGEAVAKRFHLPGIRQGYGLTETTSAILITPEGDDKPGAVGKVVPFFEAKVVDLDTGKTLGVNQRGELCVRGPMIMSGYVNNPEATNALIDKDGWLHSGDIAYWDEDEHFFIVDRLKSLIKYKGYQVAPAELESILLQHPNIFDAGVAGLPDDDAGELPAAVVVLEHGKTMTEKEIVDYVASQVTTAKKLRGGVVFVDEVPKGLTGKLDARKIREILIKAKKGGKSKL
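Purified P. pyralis luciferase (10nM final) with 10uM D-luciferin and 10uM ATP (Km levels) in 50mM Tris acetate pH 7.5, 10mM Mg acetate, 0.01% Tween-20, 0.05% BSA; qHTS 6-point titration, ~60 µM downward; luminescence read.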
Luc counter: blocks Kinase-Glo luciferase, a counter-screen artifact | Potency, µM (highest dose often 38.3 µM), usual class: inhibitors | Kinase-Glo luciferase, ATP luminescence, 8 min | AID 1379 | 200,000 compounds, 0.28% hits; also: nearly all actives have a fitted effect of over 60% in size
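Luminescence was the read-out, taken after 8-minute incubation at ambient temperature. Luciferase turned over luciferin with 10 uM ATP in imidazole pH 7.2 buffer containing KCl, MgCl2, Tween 20 and BSA.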
ELG1 genotox: genotoxicity induction in ELG1-luciferase HEK293T cells; HEK293T ELG1-luciferase reporter, luminescence, 16 h; AID 504466; Potency, µM (series often up to 46 µM), hits mostly activators; 330,000 compounds, 1.3% hits; also: nearly all actives have a fitted effect of over 60% in size
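Genotoxicity was scored as increased ELG1-luciferase reporter signal, measured by ONE-Glo luminescence (30 min, room temperature). Compound or vehicle exposure of the HEK293T reporter cells lasted 16 hr at 37°C.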
A number is an active result; 0 = inactive; ? = inconclusive; - = no result given; [ ] = another dose, or the depositor's remark. In the library only some 7.3% were active in any assay of this set; here they are far more common. Calls follow the shape of the dose curve; as a rule, active = well fitted curve in the direction sought with a large enough effect; inconclusive = small, poorly fitted or top-dose-only effect, or another doubt; inactive = no such curve, though single readings can be large; an effect the other way counts as inactive or inconclusive.

SMILES	Rab9 promoter act	NPC1 prom act	SMN2 splice enh	FLuc modulator	Luc counter	ELG1 genotox
CCOc1ccc(-c2cn3nc(CC(C)C)sc3n2)cc1	-	-	0	2.7µM	-	-
COc1cc(SC)ccc1C(=O)NCCOc1ccc(F)cc1	?	?	14µM	5.4µM	0	21µM
Cc1cc(C)c2oc(-c3ccc(C)c(NC(=O)/C=C/c4ccco4)c3)nc2c1	-	-	0	21µM	-	-
O=C(O)c1cccc(-c2nnn(Cc3ccccc3)n2)c1	0.708µM	1.41µM	2.51µM	10.7µM	0	0
Cc1cccc(N=Nc2c(C)[nH]n(C(N)=S)c2=O)c1C	4µM	?	?	12µM	0	?
COc1cc(C2Nc3ccccc3C(=O)N2c2ccc(Cl)cc2)c(Cl)cc1OCC(=O)O (configuration not stated)	2.51µM	3.16µM	12.6µM	?	0	?
O=C(OCc1cc(=O)n2ccsc2n1)c1ccc(O)cc1O	0	?	-	?	-	?
CCOC(=O)c1ccc(NC(=O)N2CCCCCC2)cc1	1.78µM	1.12µM	-	8.49µM	-	5.8µM
CCCCNC(=S)N/N=C/c1sccc1C	0	0	0	0	0	0
COc1ccc(OC)c(NC(=O)C2CCCCC2)c1	0	0	0	0	0	0
Cc1nc(NC(=O)c2ccc(Br)s2)sc1C(=O)N(C)C	3.55µM	3.16µM	11.2µM	7.57µM	0	9.2µM
O=C(N/N=C/c1cccnc1)c1cc(O)c(O)c(O)c1	0	0	-	0	-	0
CC1(C)C[C@@H]2C[C@@](C)(CN2C(=O)c2cc(COc3cccc(C(F)(F)F)c3)on2)C1	0	0	-	0	-	0
Cc1cc(C)n2nc(C(=O)NNC(=O)c3ccc(Cl)cc3)nc2n1	0	0	-	0	-	0
CCOc1ccc(-c2csc(NC(=O)C3CCCO3)n2)cc1 (configuration not stated)	0	0	0	15µM	0	?
COc1ccc(N2CCN(C(=O)CS(=O)(=O)c3cccc4nsnc34)CC2)cc1	-	-	-	0	-	-
N#CCC(=O)N/N=C/c1ccc(OC2CSC2)cc1	0	0	0	0	0	0
COc1ccc(-c2cc(-c3ccccc3)nc(SCC(=O)Nc3nccs3)c2C#N)cc1	0	0	-	13µM	-	0
O=C(N/N=C/c1ccccn1)c1cc(-c2ccccc2)nc2ccccc12	0	0	-	13µM	-	?
c1ccc2c(c1)[nH]c1ccccc12	-	-	0	-	-	-
N#C/C(=C/c1ccc(N2CCCCCC2)o1)c1cccc(F)c1	4µM	3.5µM	13µM	5.4µM	0	5.8µM
CCCC(O)c1nc2ccccc2n1CCCCOc1ccc(OC)cc1 (configuration not stated)	-	-	-	0	-	-
Cc1cc(C)cc(NC(=O)C(=O)NCC2CCCO2)c1 (configuration not stated)	0	0	0	0	0	0
NC(=O)C1CCCN(C(=O)c2ccc(S(=O)(=O)N3CCCCCC3)cc2)C1 (configuration not stated)	0	0	-	0	-	0
CC1CCc2c(C(=O)Nc3cccc(-c4nn[nH]n4)c3)csc2C1 (configuration not stated)	?	0	-	2.7µM	-	?
SMILES	Rab9 promoter act	NPC1 prom act	SMN2 splice enh	FLuc modulator	Luc counter	ELG1 genotox
O=C(Nc1nc2c(s1)CCc1ccccc1-2)c1ccco1	?	?	16µM	17µM	0	0
Clc1ccc(-c2nc3ccccc3[nH]2)cn1	?	?	-	19µM	-	0
NS(=O)(=O)c1ccc2nc(NC(=O)CS(=O)(=O)c3ccccc3)sc2c1	0	0	-	0	-	0[9.26 µM]
c1ccc2c(-c3csc(-c4ccncc4)n3)c[nH]c2c1	?	0	12.6µM	7.57µM	0	?
CC(=O)Oc1ccc2c(c1)O/C(=C\c1ccncc1)C2=O	0	0	-	?	-	0
CC(C)CSC1=NSC2=NC(=O)/C(=C\c3cccs3)C(=N)N12	0	0	?	?	0	0
CCOC(=O)C1C(=O)CC(C)(O)C(C(=O)OCC)C1c1ccccc1 (configuration not stated)	0	0	0	0	0	0
COc1cc(NC(=O)Cn2nnnc2-c2ccccc2F)cc(OC)c1OC	-	-	0	0	-	-

Compound activity as filed in PubChem BioAssay.
